These results are taken from PubChem BioAssay (NCATS).

Assay [1] addresses Aldehyde dehydrogenase, mitochondrial (Homo sapiens) (UniProt P05091). The assay is described as follows: qHTS for Inhibitors of the Aldehyde Dehydrogenase Family (ALDH2) Confirmatory screens (AID 2061303; active = well fitted inhibition curve with a large enough effect; title and protocol of this record describe different tests; note: nearly all actives have a fitted effect of over 45% in size; note: potency is the fitted concentration of half-maximal effect). (In general: qHTS replaces the single test concentration by a dilution series.)
Assay [2] in a line: qHTS for Inhibitors of the Aldehyde Dehydrogenase Family (ALDH1A2, ALDH1A3, ALDH2, ALDH3A1) (AID 2061307). For Potency: test system not described further here; potency is the fitted concentration of half-maximal effect. Note: nearly all actives have a fitted effect of over 50% in size.
Assay [3] deals with Aldehyde dehydrogenase, mitochondrial (Homo sapiens) (UniProt P05091). In words: qHTS for Inhibitors of the Aldehyde Dehydrogenase Family (ALDH2) Primary screen (AID 2061308). Note: nearly all actives have a fitted effect of over 55% in size. Note: potency is the fitted concentration of half-maximal effect.
For assay [4], the target named is Retinaldehyde dehydrogenase 3 (Homo sapiens) (UniProt P47895). The assay is described as follows: qHTS for Inhibitors of the Aldehyde Dehydrogenase Family (ALDH1A3) Primary screen (AID 2061315).
The target in assay [5] is Aldehyde dehydrogenase 1A1 (Homo sapiens) (UniProt P00352). The assay is described as follows: qHTS for Inhibitors of the Aldehyde Dehydrogenase Family (ALDH1A1) Confirmatory screens (AID 2061316). Note: nearly all actives have a fitted effect of over 65% in size. Note: potency is the fitted concentration of half-maximal effect.
Assay [6] can be described thus: BET inhibitor-based combinations targeting novel dependencies in MECOM-rearranged (r) AML: SET-2 cell line (AID 2202231). Note: potency is the fitted concentration of half-maximal effect; nearly all actives have a fitted effect of over 35% in size. Conditions: SET-2 AML cells viability, CellTiter-Glo luminescence, 48 h; viability: active compounds read low, concentration not given here. A digest of the protocol:
(§1)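 A 48 hr incubation preceded viability reading by CellTiter-Glo, with 15 min room-temperature development. Dose series had 11 points; normalization used DMSO and empty wells; AUC was computed and mean-centered per line as Z-AUC.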
(ATP-based viability assays read luminescence as a measure of living cells.)

The nature of assay [7]: BET inhibitor-based combinations targeting novel dependencies in MECOM-rearranged (r) AML: UCSD-AML1 cell line (AID 2202235). Note: series mostly up to about 46 µM; nearly all actives have a fitted effect of over 40% in size. A digest of the protocol: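 Each compound is tested in an 11-point concentration series against 500 seeded cells/well for 48 hr. The luminescent viability signal is normalized to DMSO and blank wells, then reduced to AUC and a cell-line-centred Z-AUC.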

Assay [8] is described as follows: BET inhibitor-based combinations targeting novel dependencies in MECOM-rearranged (r) AML: AML-191 cell line (AID 2202236; note: potency is the fitted concentration of half-maximal effect; nearly all actives have a fitted effect of over 35% in size). A digest of the protocol:
as §1

Assay [9] in a line: BET inhibitor-based combinations targeting novel dependencies in MECOM-rearranged (r) AML: AML-194 cell line (AID 2202237; note: nearly all actives have a fitted effect of over 40% in size). The method in brief:
as §1

In assay [10] the target is Retinaldehyde dehydrogenase 3 (Homo sapiens) (UniProt P47895). The assay is described as follows: qHTS for Inhibitors of the Aldehyde Dehydrogenase Family (ALDH1A3) Confirmatory screens (AID 2061311). Note: nearly all actives have a fitted effect of over 60% in size. Note: potency is the fitted concentration of half-maximal effect.
The target of assay [11] is Retinal dehydrogenase 2 (Homo sapiens) (UniProt O94788). In words: qHTS for Inhibitors of the Aldehyde Dehydrogenase Family (ALDH1A2) Confirmation screens (AID 2061314). Note: nearly all actives have a fitted effect of over 65% in size. Note: potency is the fitted concentration of half-maximal effect.

Results filed as inconclusive are left out. The source made the active and inactive calls. Unless noted, calls come from the whole dose curve; as a rule, active = well fitted curve in the direction sought with a large enough effect; inconclusive = small, poorly fitted or top-dose-only effect, or another doubt; inactive = no such curve, though single readings can be large; an effect the other way counts as inactive or inconclusive.

For `O=S(=O)(NCCCCCCNS(=O)(=O)c1c(F)cccc1F)c1ccc2c(c1)OCCO2`, the Potency entry in [1], in assay [3] and in assay [4] was “inactive” in each case. Also, the Potency in assay [2] is 5.01 µM (active); in assay [5] it was 8.96 µM (active).
On to `CC(=O)N1CCN(c2ccc(NCc3ccc(-c4cccc(Cl)c4)o3)cc2)CC1`, for which the Potency was 1.13 µM (active) in [1], 1.59 µM (active) in assay [2], 2.24 µM (active) in assay [3] and 6.34 µM (active) in [5].
`O=C(Nc1ccc2ccccc2c1)Nc1nnc(Br)s1`: the Potency in assay [1] is 7.94 µM (active); in [2] it was 15.8 µM (active). The Potency result in assay [3] and in assay [4] was “inactive” each time.
As for `C[C@H](N)C(=O)Nc1cccc(-c2nn3c(=O)cc(N4CCNCC4)nc3s2)c1`, the Potency result in assay [1], in assay [2], in [3] and in [4] was “inactive” each time.
As to `COc1cccc(Nc2nc(C#N)nc(NC3CCCC3)n2)c1`, the Potency entry in assay [1], in assay [3], in assay [4] and in assay [5] was “inactive” throughout. For the same molecule, in assay [2], the Potency was 10.1 µM (active).
Take `COc1ccc(C2Nc3ccccc3C(=O)N2Cc2ccccc2)cc1COc1ccc(Cl)cc1` (centres undefined): the Potency result in assay [1], in assay [3] and in assay [4] was “inactive” in each case. For the same molecule, the Potency in [2] was 5.65 µM (active).
For the molecule `CNC(=O)c1cc(Oc2ccc3nc(N[C@@H]4CCCC[C@H]4O)sc3c2)ccn1`, the Potency result in assay [1], in [3], in [4], in assay [7] and in assay [9] was “inactive” in each case. For the same molecule, the figures for the Potency in assay [2], in assay [6] and in assay [8] were 10.1 µM (active), 20.9 µM (active) and 14.8 µM (active), respectively.
On to `N#Cc1nc(Nc2cccc(F)c2)nc(NC2CCCC2)n1`, for which the Potency in assay [1] was 1.78 µM (active); in assay [2] it was 3.55 µM (active). Besides, the Potency entry in assay [3] and in [4] was “inactive” in each case.
For the molecule `Cc1ccc(CNc2ccc(N3CCN(C)CC3)cc2)cc1`, the Potency result in assay [1], in assay [2], in assay [3], in [4] and in assay [5] was “inactive” throughout.
On to `O=C([C@H](Cc1ccc(O[S+](=O)([O-])c2cccc3cccnc23)cc1)N[S+](=O)([O-])c1ccccn1)N1CCN(c2ccccc2)CC1`, for which the Potency entry in assay [1], in [2], in assay [3] and in assay [4] was “inactive” in each case.
As to `c1ccc(CN(Cc2ccccc2)Cc2nnc(-c3cc4ccccc4[nH]3)s2)cc1`, the Potency in assay [1] is 4 µM (active); in assay [2], 11.2 µM (active). Moreover, the Potency result in [3] and in assay [4] was “inactive” in each case.
In the case of `FC(F)(F)c1ccc(-c2nc(-c3nnc4n3CCCCC4)c(C(F)(F)F)o2)cc1`, the Potency result in assay [1], in [2], in assay [3] and in assay [4] was “inactive” throughout.
Turning to `N#Cc1nc(Nc2ccccc2)nc(NC2CCCC2)n1`, the Potency in assay [1] was 1.78 µM (active); in assay [2], 0.631 µM (active). Further, the Potency result in assay [3] and in assay [4] was “inactive” throughout.
Regarding `Cc1ccc(NC(=O)CN2C(=O)N/C(=C\c3cccn3-c3ccc(P(=O)(O)O)cc3)C2=O)cc1`, the Potency entry in [1], in [2], in assay [3], in assay [4] and in assay [5] was “inactive” in each case.
For the molecule `S=C(Nc1cc(Cl)ccn1)N1CCN(c2ccc(Cl)c(Cl)c2)CC1`, the Potency in assay [1] is 5.62 µM (active); in assay [2], 6.31 µM (active); in [3], 3.98 µM (active); in assay [5], 4 µM (active). The Potency entry in assay [4] was “inactive”.
Regarding `COc1ccc(-c2cncc(NC(=O)c3cccs3)c2)cc1OC`, the Potency result in assay [1], in assay [2], in assay [3] and in assay [5] was “inactive” each time.
`CC(C)(C)OC(=O)N1CCN(c2ccc(NCc3ccc4c(-c5ccc(F)cc5)cc(=O)oc4c3)cc2)CC1`: the Potency entry in assay [1], in assay [3] and in assay [4] was “inactive” each time. Besides, the Potency in assay [2] was 5.04 µM (active).
`CC(C)(C)OC(=O)N1CCN(c2ccc(NCc3ccc(-c4ccc(C(C)(C)C)cc4)o3)cc2)CC1`: the Potency result in assay [1], in assay [2] and in assay [3] was “inactive” in each case. Moreover, in [5], the Potency is 10.1 µM (active).
With `COc1ccc(C2Nc3ccccc3C(=O)N2Cc2ccc(C(C)(C)C)cc2)cc1COc1ccc(NC(C)=O)cc1` (centres undefined), the Potency was 1.58 µM (active) in assay [1] and 3.57 µM (active) in [2]. The Potency entry in [3] and in assay [4] was “inactive” each time.
On to `CN(C)c1ccc(/C=C/C(=O)Nc2cccc([S+](=O)([O-])Nc3ccccc3F)c2)cc1`, for which the Potency result in assay [1], in assay [2], in assay [3] and in assay [4] was “inactive” in each case.
Regarding `COc1ccc(C(=O)N(Cc2ccccc2)Cc2ccc(OC)c(COc3ccc(NC(C)=O)cc3)c2)c(O)c1`, the Potency result in [1], in assay [2], in [3] and in [4] was “inactive” in each case.
`CC(C)c1ccccc1-c1nc(NCC2CCN(c3cccnc3)CC2)c2ccccc2n1`: the Potency result in [1], in assay [2], in [3] and in assay [4] was “inactive” each time.
For the molecule `CC(=O)Nc1sc2c(c1-c1ccc(C(F)(F)F)cc1)CCNC2`, the Potency result in [1], in [2], in [3], in assay [4] and in [5] was “inactive” in each case.
For the molecule `COc1ccc(C2Nc3ccccc3C(=O)N2Cc2ccccc2)cc1COc1cccc(Cl)c1` (centres undefined), the Potency in assay [1] is 5.01 µM (active); in [2], 5.65 µM (active). For the same molecule, the Potency result in [3], in assay [4] and in [5] was “inactive” throughout.
`N#Cc1c(-c2ccc(O)cc2)no[n+]1[O-]`: the Potency result in assay [1], in assay [3] and in assay [4] was “inactive” throughout. The Potency in [2] was 12.7 µM (active).
In the case of `Cc1nc(SCC(=O)c2ccc(F)cc2)n[nH]1`, the Potency entry in assay [1], in [2], in assay [10], in assay [11], in assay [4] and in assay [5] was “inactive” in each case.
For `O=c1c(Nc2ccc(Cl)c(Cl)c2)c(Nc2nnc(-c3ccncc3)s2)c1=O`, the Potency in assay [1] was 2 µM (active); in [2] it was 11.3 µM (active); in assay [10] it was 11.2 µM (active); in [11] it was 3.98 µM (active); in assay [5], 8.96 µM (active). Moreover, the Potency entry in assay [4] was “inactive”.
In the case of `O=C(CN1C(=O)N/C(=C\c2cccn2-c2cccc(C(=O)O)c2)C1=O)Nc1ccc(F)cc1`, the Potency result in assay [1], in assay [2], in assay [10], in [11] and in assay [4] was “inactive” in each case.
Turning to `Cc1ccc(-c2nn3c(C)nnc3s2)cc1NCc1ccc(-c2cccc(Cl)c2)o1`, the Potency in assay [1] is 3.18 µM (active); in assay [2], 3.57 µM (active); in assay [10], 12.7 µM (active); in assay [11], 12.7 µM (active); in assay [5] it was 6.34 µM (active). Further, the Potency result in assay [4] was “inactive”.
